# Article PMC12864922, “TDP-43 directly inhibits mRNA accumulation in neurites through modulation of mRNA stability”
# The full ranking holds about 9,900 sequences; the median of “r (bound/input frequency ratio)” is about 0.7, and the highest 2% start at about 6.5. The full list was thinned out, with the highest values kept by preference.
# B1: ENSMUSG00000061578.897|Ksr2|214:218 (ssRNA)
# RNA: GGGAGUUCUACAGUCCGACGAUCGCUUCGAUAUCCGCAUGCUAUCCUGGGACACUACCCAAACCCUAGCACUCUCCCAGUGACUCUCCUAUGAGUACAUAUGCCAUCCUGCUUCCUUUGUGGCAAAACCCUGGGUCACCCAGAGACAGAUUUCCCAGAAUCCCUGGGCCACUUCUCAAUUCUACCCAUGACAGACAUGUCCCAUCCAUGAGCCCAGAUAGUCAAAGACUUCAGCACAAGGGUGUUUAGAGUAGGCACACACGAAGUAUCAAUAAGGUUAUUGAGAUGAGGAUUUAGAAAGAUCCUCUUGCGGUCGCACUAGUGUGGAAUUCUCGGGUGUCAAGG
# B2: ENSMUSG00000090935.723|Synj2bp (ssRNA)
# RNA: GGGAGUUCUACAGUCCGACGAUCGCUUCGAUAUCCGCAUGCUAAACAUUGUUUUAUUCCUAGGUGCUCAGGACAGACUGAUCAACCUCCAGUAACAUAUGUGGUUAGUAAGUGCUUCAGCUUGUGUAGCCAUUAAUAACCAAGUCAUAGGAUUGUGAAUCUAAAAUACUCCUGGGUAAAAUUUGUAUUAGAAUGGAAAAAAAAAUGAGGGUCAGAAAGGUGAGCUAACUUCAAGUUAGAUACUCCCCUCUAUUUUGGUCUCAAAUUUGUUUUAGUGUGUCCACAACAUGAAAACAUACAAAAACUCUUGCGGUCGCACUAGUGUGGAAUUCUCGGGUGUCAAGG
# B3: ENSMUSG00000058297.523|Spock2 (ssRNA)
# RNA: GGGAGUUCUACAGUCCGACGAUCGCUUCGAUAUCCGCAUGCUAUGGGUGGGCACAGGUCUGCCUUGCUCCAGCCCCCUCCCUUGGUUUCUGUUGGUACCCAUUUGGCUUUUAUCUGCUUUCUGCUUCACCACUAAGUGCGUAGGUGGGGUCUUUUGAUAUCGGCUCCCCAAAGCCCAAGCCCACAGCCCUAGGAGAGAACCAGGGGCCCAUCUUUGACACCUGGGCCAUCACGAGCCCUCCCGCCUGCAGUUGUCCUAGGGAAAGACCUGGGGGUGCAAAAGGAGAUUCAAGACAUCCGUACCCUCUUGCGGUCGCACUAGUGUGGAAUUCUCGGGUGUCAAGG
# B4: ENSMUSG00000004113.207|Cacna1b|52:56;242:246 (ssRNA)
# RNA: GGGAGUUCUACAGUCCGACGAUCGCUUCGAUAUCCGCAUGCUAAGGAAGCAUCGGGUGGAUUGGGUGGGAGCUGCUCAGAGCAGCACGGGGGCUACACACUUAGGGACAUUGACAGUGUCCAUCAGCAUGUCAGAGAAGCAGCUGUAGUGCCCGUGUUUCUCCCUGAGUCAUGGGUUCUGAAGAAGCCAGAGCGGCACAAUGCGUGCUUGCAUGAGGCACUUUCAGCCUUUUUAAAUCUGACUCUCAGGGAUGGGAUGCCUGCCAAGUAGGGUGUAAUCUCUGUACACAUUUUAAAACAACAACUCUUGCGGUCGCACUAGUGUGGAAUUCUCGGGUGUCAAGG
# B5: ENSMUSG00000032194.344|Kank2 (ssRNA)
# RNA: GGGAGUUCUACAGUCCGACGAUCGCUUCGAUAUCCGCAUGCUAAACACCCACCAGUCUCUCCUCUCCUUCCCGCUAUACUCCAGUUUUCUUUCUACUCUGUGACCACGGUACAUCCAUGAAGACAGUGUUACACGUAAAUGAAGUAUUCUUUUCUUGUAAUCAUAUUUUAGAAAGUAAAAGGACUUAAUAAAGCUACAAAUAAAAACAUUGCCUCGUGUCUGUUUGUUCUCCUUCUUUUUAGGCUAGCCUUGAACUCCUGAUCCUCCUGCCUUCCAUCUCCCAAGUGCUGGGAUGACAGGCACCUCUUGCGGUCGCACUAGUGUGGAAUUCUCGGGUGUCAAGG
# B6: ENSMUSG00000004113.341|Cacna1b|1:8;11:16 (ssRNA)
# RNA: GGGAGUUCUACAGUCCGACGAUCGCUUCGAUAUCCGCAUGCUACACACACAAGCACACAUCAGCAAGUGGCUAUUGUCAACCAUAGGGCUAUGCAACAAAAGACACAUUACUAGAAACAAAACACAAGACCACCACUUGGUCUAGGGUUUCAGCAUGAUUGUGACCAAACCUUUUAUAGAAUUUCCUUAUACAAAGGCACAAUACCCUGAAACUUUAACAGAGUAUUUUAUUCCAGUAGGGUAAAAUUAAACGGGACUCUUGGACUGCGCAUGUGACUGCACCCACGUUGCAACAGAGAAGGACUCUUGCGGUCGCACUAGUGUGGAAUUCUCGGGUGUCAAGG
# B7: ENSMUSG00000061578.75|Ksr2 (ssRNA)
# RNA: GGGAGUUCUACAGUCCGACGAUCGCUUCGAUAUCCGCAUGCUAAUGGAACCAGAAACAAUACACCUGCUCCGUUGUCAAGGCUUCUAGGCCAAGGUCAGGGUAGGGAGGUGGGGUGGGUUAAACUUGCAAACAUCUGAUUUUAGAGGUCCCAUUCCAAGAUGGAAGUCACCGGUUGCCGCUGAGCACACAAUUCUGAAGGACAGUAGGCAGUCCUGCAGGUCUUUUUUAGCACAGGGCCUCUCUGGGGACCAGUCCCUGGCCUUCACCCUUCUCCCAUUUUGUAAGAACACUGUUCUAACUCACUCUUGCGGUCGCACUAGUGUGGAAUUCUCGGGUGUCAAGG
# B8: ENSMUSG00000034801.114|Sos2 (ssRNA)
# RNA: GGGAGUUCUACAGUCCGACGAUCGCUUCGAUAUCCGCAUGCUACCCCAGGUGAUCAGCAGCAUUGCUUCCUCGGCUCCCCAGUGCUGCCCUAGGCCAGUAUAAAGACUCUGUAUUGCACUGUAGACUCUGCUAGCAGACGGCACUGAGAGGAGCCAGCGCUCGAGGGCGUUCUCACGCCUGACUGAUAGAUACCUUUUUAGGGUGAUGAACUUACACAGAUGCAGAAGAUAUGGGGUGGUGGUCCUGGGUUUUAACCCUCUGACCGUCUUCUAGCUUCUAAUUUUGUUUGGUUUUUACAUCUACUCUUGCGGUCGCACUAGUGUGGAAUUCUCGGGUGUCAAGG
# B9: ENSMUSG00000061578.1547|Ksr2|98:102 (ssRNA)
# RNA: GGGAGUUCUACAGUCCGACGAUCGCUUCGAUAUCCGCAUGCUAUUUAUAAAGUUUUCUACACUUCUCAAAAAAAAAAAUAUUUCUAACCUUGGCUGUUGGACAGUCUGUGAGCCUGUGAGCCGGCAAGCCUGUUGUUUCUACACAUUAGUGCAAUGUUAGUGAGAAUCCAGUGUCUGAGUUAUUAAUGCCAAUAAAGAAUUUGAGAAUUACUGCAUCCGCUGCUGUCACUCCAGGUCAGAACUCUGCUGUUGUCUGUUGGAUGGAAGGAAGCUCCAGAGUGAGGAACAAUGGUUGCUAACUGCCUCUUGCGGUCGCACUAGUGUGGAAUUCUCGGGUGUCAAGG
# Target: TDP-43 (Homo sapiens, UniProt Q13148 1-414)
# Sequence (Q13148 whole entry): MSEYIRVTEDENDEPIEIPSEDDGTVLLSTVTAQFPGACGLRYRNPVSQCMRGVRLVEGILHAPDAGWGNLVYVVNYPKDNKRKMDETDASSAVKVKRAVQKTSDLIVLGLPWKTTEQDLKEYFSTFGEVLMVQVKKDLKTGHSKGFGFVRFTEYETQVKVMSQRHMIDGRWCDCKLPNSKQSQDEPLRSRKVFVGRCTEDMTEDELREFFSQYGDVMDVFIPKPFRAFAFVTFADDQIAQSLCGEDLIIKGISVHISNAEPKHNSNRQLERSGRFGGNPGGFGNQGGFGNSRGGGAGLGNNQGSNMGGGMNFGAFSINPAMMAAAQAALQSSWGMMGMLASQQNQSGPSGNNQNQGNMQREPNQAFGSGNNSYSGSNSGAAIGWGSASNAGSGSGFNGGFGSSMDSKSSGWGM
# Assay: RNA Bind-n-Seq with designed 260-mer pool; 25 mM Tris-HCl, 150 mM KCl, 3 mM MgCl2, BSA (printed 500 mg/mL), 20 units/mL SUPERase IN; pH not stated; 500 nM RNA pool, 1 h, 4 C; TDP-43 5, 50, 500 nM; high values mean tight binding
# Conditions: protein: recombinant; tags: SBP (GST cleaved off with PreScission; pGEX-GST-SBP)
# Summary of the method: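 Recombinant SBP-tagged TDP-43 at 5, 50 or 500 nM was captured on streptavidin beads, then incubated 1 h at 4 °C with 500 nM of an in vitro-transcribed 260-nt 3′ UTR oligo pool in 25 mM Tris-HCl, 150 mM KCl, 3 mM MgCl2, BSA and SUPERase IN. Bound RNA was washed, eluted with biotin, reverse transcribed, PCR-amplified and sequenced. Binding is R, each oligo's mapped-read-normalized abundance in the bound sample divided by its abundance in input. Duplicates used two independent protein batches.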
row,Binder,binding signal
1,B1,0.295 R (bound/input frequency ratio)
2,B2,0.199 R (bound/input frequency ratio)
3,B3,0.928 R (bound/input frequency ratio)
4,B4,0.888 R (bound/input frequency ratio)
5,B5,0.585 R (bound/input frequency ratio)
6,B6,0.234 R (bound/input frequency ratio)
7,B7,0.151 R (bound/input frequency ratio)
8,B8,0.44 R (bound/input frequency ratio)
9,B9,0.38 R (bound/input frequency ratio)
